molecular target: FGA; test: pooled miR-30 sensor sort-seq; sequence = guide strand; details: shRNA
Note: reference of the scale not given here.

Row | Sequence | sensor-assay potency score (higher = more potent)
1 | TTTCTCTCCACTTCTCTAGCAA | 0.384
2 | TTCTATGACTTTGCGCTTCAGG | -0.597
3 | TAACTCCATTCTCATCTGCGGC | -1.53
4 | TTAGGTTGTAGAGAATCTCAAC | -0.726
5 | TTCTGCACAGTTCTCTTCCCAC | -0.744
6 | TTGATTGACTTCATCAATCAAC | -0.764
7 | TTTTTCTATGACTTTGCGCTTC | -0.192
8 | TGTAGTTCCAGTCTTCATCAGA | -0.66
9 | TTCAGGACTTCAATTCTGCTTC | -0.0905
10 | TAAAATTCAGTGATCCATCCAT | 0.455
11 | TTGTAGTCTTGCCAGGTCCGGT | -0.917
12 | TATTCTGTTTGTAAAATCTTGA | -0.477
13 | TCAATCAACCCTTTCATCCTGC | 0.452
14 | TTGTAGAGAATCTCAACTGCTT | 0.304
15 | TTGACTTCATCAATCAACCCTT | -0.0172
16 | TAAGTCTTTGGCAATGACCTGT | 0.441
17 | TCAAAGACTAATATGTCTCAGG | -0.257
18 | TTTAGCTACAGTACAAAGGATA | -0.909
19 | AACATTTTTCTGCAGAAGCTGG | -0.95

— the OligoGym collection
